PubChem BioAssay (NCATS)
Results filed as inconclusive are left out. A call without a number means that no potency is given here. Active and inactive are the calls of the source. The call rests on the fitted dose curve; in most records, active means well fitted cell-killing curve with a large enough effect; inconclusive means small, poorly fitted or top-dose-only effect, or effect the other way; inactive means no such curve, though single readings can be large or run the other way.

Assay: Viability qHTS for spleen associated tyrosine kinase inhibitor (SYKi) naive MV4-11 cells (AID 1963823); further: nearly all actives have a fitted effect of over 40% in size
Conditions: MV4-11 AML viability, CellTiter-Glo luminescence, 72 h; series mostly up to 45 µM
Method in brief: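 CellTiter-Glo luminescence, 10 min room-temperature incubation, gave viability. Cells: naive MV4-11 (500/well), treated 72 hr at 37 C, 5% CO2.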
Potency means the concentration at half of the fitted maximal effect.

Row | Compound | Potency | viability (% of control)
1 | COC1C(O)C(OC2CCC3(C)C(CCC45CCC6C7(COC(=O)C7)OC4(O)C6(C)CCC35)C2)OC(C)C1OC1OC(CO)C(OC2OC(CO)C(O)C(O)C2O)C(O)C1O (centres undefined) | 3.9 µM (active) | 
2 | CCOc1ccc(-c2ccc(Cn3c(CC(C)(C)C(=O)O)c(SC(C)(C)C)c4cc(OCc5ccc(C)cn5)ccc43)cc2)cn1 | inactive | 
3 | CC[C@H]1OC(=O)[C@H](C)[C@@H](O[C@H]2C[C@@](C)(OC)[C@@H](O)[C@H](C)O2)C(C)[C@@H](O[C@@H]2O[C@H](C)C[C@H](N(C)C)[C@H]2O)[C@](C)(O)C[C@@H](C)CN(C)[C@H](C)[C@@H](O)[C@]1(C)O (some centres undefined) | inactive | 
4 | C#CC(=O)N(c1ccc(OC)cc1OC)C(C(=O)NCC(=O)OCC)c1cccs1 (centres undefined) | 0.116 µM (active) | 
5 | CCCCCCCCCCCCC/C=C/[C@@H](O)[C@H](CO)N(C)C |  | 70.8% [at 4.97 µM] (inactive)
6 | COc1ccc(NC(=O)c2ccc(-c3ccc(-c4nnc(C)o4)cc3C)cc2)cc1N1CCN(C)CC1 | 23.1 µM (active) | 
7 | CC1=CC(=O)C2C(C)(C)CC(O)CC2(C)C1CO (centres undefined) | inactive | 
8 | COC(=O)C1=COC(OC2OC(CO)C(O)C(O)C2O)C2C1CC(OC(=O)C(O)CC(=O)O)C2C (centres undefined) | inactive | 
9 | Cc1cc(O[C@@H]2O[C@H](COC(=O)CC(=O)O)[C@@H](O)[C@H](O)[C@H]2O)c(C(C)C)cc1O | inactive | 
10 | NC1Nc2ccccc2C1(N)CC1NC(=O)C(Cc2ccccc2)NC(=O)C(Cc2ccccc2)NC1=O (centres undefined) | inactive | 
11 | CC1CCC2(OC1)OC1CC3C4CCC5C[C@@H](O[C@@H]6O[C@H](CO[C@@H]7OC[C@@H](O)[C@H](O)[C@H]7O)[C@H](O)[C@H](O)[C@H]6O)CC[C@]5(C)C4CC[C@]3(C)C1C2C (some centres undefined) | inactive | 
12 | C/C=C/C=C/C=C/C(=O)O[C@@H]1C=C(CO)C(O)(C(=O)O)[C@@]2(C)CCCC(C)(C)[C@H]12 (some centres undefined) | inactive | 
13 | C[C@H]1C(=O)N2c3ccccc3[C@@]3(O)C[C@@H]4C(=O)N[C@](C)(c5nc6ccccc6c(=O)n54)N1[C@@H]23 | inactive | 
14 | CC(C)CC1OC(=O)C2CCCN2C(=O)CCNC(=O)C(Cc2ccccc2)NC(=O)C(C(C)C)N(C)C(=O)C(C(C)C)N(C)C1=O (centres undefined) | inactive | 
15 | COc1cc(/C=C2\CCCN([C@@H](C)c3ccc(F)cc3)C2=O)ccc1-n1cnc(C)c1 | 9.2 µM (active) | 
16 | Cc1cc(CO)c(O)c(C(=O)CC2CC(=O)NC(=O)C2)c1 | inactive | 
17 | CC(=O)O[C@H]1[C@H](Oc2ccccc2COC(=O)C2(O)C=CCCC2=O)O[C@H](CO)[C@@H](O)[C@@H]1O (some centres undefined) | inactive | 
18 | C=C1CCC2(OC1)OC1CC3C4CC=C5CC(O)CC(O[C@@H]6OC[C@H](OC(=O)C(O)C(C)CC)[C@H](O)[C@H]6O[C@@H]6O[C@@H](C)[C@H](O)[C@@H](O)[C@H]6O)C5(C)C4CCC3(C)C1C2C (some centres undefined) |  | 76.1% [at 9.25 µM] (inactive)
19 | C=C[C@H]1[C@H](O[C@@H]2O[C@H](CO)[C@@H](O)[C@H](O)[C@H]2O)OC=C(C(=O)OC)[C@H]1C[C@@H]1N[C@H](C(=O)O)Cc2c1[nH]c1ccccc21 | inactive | 
20 | Cc1ccc(OC[C@H](O)[C@H](C)NC(C)C)c2c1CCC2 | inactive | 

Row | Compound | Potency | viability (% of control)
21 | C/C=C(\C)C(=O)O[C@@H](C)[C@H]1CC[C@]2(O)C3CCC4C[C@@H](OC5CC(OC)C(OC6CC(OC)C(OC7CC(OC)C(OC8OC(C)C(OC9OC(CO)C(O)C(O)C9O)C(OC)C8O)C(C)O7)C(C)O6)C(C)O5)CC[C@]4(C)C3[C@H](O)[C@@H](O)[C@]12C (some centres undefined) |  | 34.7% [at 9.25 µM] (inactive)
22 | CC(c1ncncc1F)C(O)(Cn1cncn1)c1ccc(F)cc1F (centres undefined) | inactive | 
23 | C/C=C1/[C@H](O[C@@H]2O[C@H](CO)[C@@H](O)[C@H](O)[C@H]2O)OC=C(C(=O)OC)[C@H]1CC(=O)O[C@@H]1O[C@H](CO)[C@@H](O)[C@H](O)[C@H]1O | inactive | 
24 | CSc1ccc(C(=O)N[C@@H]2CCCC[C@@H]2NC(=O)CNC(=O)c2cc(C(F)(F)F)ccc2NC(=O)NC(C)C)cc1 | inactive | 
25 | COC(=O)C1=CO[C@@H](O[C@@H]2O[C@H](CO)[C@@H](O)[C@H](O)[C@H]2O)[C@H]2[C@@H]1[C@H](O)C[C@]2(C)O | inactive | 
26 | CC(c1c[nH]c2ccccc12)C(O)C(=O)O (centres undefined) | inactive | 
27 | C[C@H]1[C@H](C)CC[C@]2(C(=O)O)CC[C@]3(C(=O)O)C(=CCC4[C@@]5(C)CC[C@H](O[C@@H]6O[C@H](C)[C@@H](O)[C@H](O)[C@H]6O)C(C)(C)C5CC[C@]43C)[C@H]12 (some centres undefined) | inactive | 
28 | C=C/C=C/[C@@H]1OC[C@H](/C=C/C=C/C)[C@H]1O | inactive | 
29 | CCC(C)(NC(=O)C(CCC(N)=O)NC(=O)C1CC(O)CN1C(=O)C(C)(C)NC(=O)C(C)(C)NC(=O)C(CC(C)C)NC(=O)CNC(=O)C(NC(=O)C(C)(C)NC(=O)C(C)(C)NC(=O)C(C)(C)NC(=O)C(Cc1ccccc1)NC(C)=O)C(C)C)C(=O)N1CC(O)CC1C(=O)NC(C)(C)C(=O)NC(CO)Cc1ccccc1 (centres undefined) | 1.74 µM (active) | 
30 | C=C1[C@H]2CCC3[C@]4(C)CCC[C@@](C)(C(=O)O)C4CC[C@]3(C2)[C@H]1OC(C)=O (some centres undefined) | inactive | 
31 | CC(=O)c1c(C)cc(O)cc1O[C@@H]1O[C@H](CO)[C@@H](O)[C@H](O)[C@H]1O | inactive | 
32 | O=c1ccn(C2OC(CO)C(O)C2O)c(=O)[nH]1 (centres undefined) | inactive | 
33 | C#CCCCn1cc(-c2cccc3c2N[C@@H](C)CC(=O)N3)cn1 | inactive | 
34 | CC1=CC(=O)[C@]2(O[C@@H]3O[C@@H](C)[C@H](O)[C@@H](O)[C@H]3O)C=CO[C@@H](O[C@@H]3O[C@H](CO)[C@@H](O)[C@H](O)[C@H]3O)[C@H]12 | inactive | 
35 | COC(=O)C[C@@H]1C(C(=O)O)=CO[C@@H](O[C@@H]2O[C@H](CO)[C@@H](O)[C@H](O)[C@H]2O)/C1=C\COC(=O)/C=C\c1ccccc1 | inactive | 
36 | CNCCC(Oc1ccc(C(F)(F)F)cc1)c1ccccc1 (centres undefined) | 18.8 µM (active) | 
37 | N#Cc1cccc(-c2nc(-c3cccnc3)no2)c1 | inactive | 
38 | Nc1n[nH]c(N)c1N=Nc1ccc(O)cc1 | 9.2 µM (active) | 
39 | CC(C)(O)C1CCC2(C)C3C(O)C4C(C13)C42CO (centres undefined) | inactive | 
